Pf apPOL block: Pf-apPOL DNA polymerase inhibition; Recombinant Pf-apPOL, molecular beacon fluorescence, 1.5 h; inhibition, % at 10 µM; 210,000 tested, 0.25% active
mHTT CaM bind: inhibitors of human mutant huntingtin-calmodulin interaction; AlphaScreen His-mHTT/GST-CaM binding, luminescence; inhibition, % at 15 µM; P42858; 190,000 tested, 3.6% active; AID 1671202;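 further: 0% = both proteins with DMSO and 100% = one protein alone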
Target sequence (P42858 whole entry, looked up, stated change not applied): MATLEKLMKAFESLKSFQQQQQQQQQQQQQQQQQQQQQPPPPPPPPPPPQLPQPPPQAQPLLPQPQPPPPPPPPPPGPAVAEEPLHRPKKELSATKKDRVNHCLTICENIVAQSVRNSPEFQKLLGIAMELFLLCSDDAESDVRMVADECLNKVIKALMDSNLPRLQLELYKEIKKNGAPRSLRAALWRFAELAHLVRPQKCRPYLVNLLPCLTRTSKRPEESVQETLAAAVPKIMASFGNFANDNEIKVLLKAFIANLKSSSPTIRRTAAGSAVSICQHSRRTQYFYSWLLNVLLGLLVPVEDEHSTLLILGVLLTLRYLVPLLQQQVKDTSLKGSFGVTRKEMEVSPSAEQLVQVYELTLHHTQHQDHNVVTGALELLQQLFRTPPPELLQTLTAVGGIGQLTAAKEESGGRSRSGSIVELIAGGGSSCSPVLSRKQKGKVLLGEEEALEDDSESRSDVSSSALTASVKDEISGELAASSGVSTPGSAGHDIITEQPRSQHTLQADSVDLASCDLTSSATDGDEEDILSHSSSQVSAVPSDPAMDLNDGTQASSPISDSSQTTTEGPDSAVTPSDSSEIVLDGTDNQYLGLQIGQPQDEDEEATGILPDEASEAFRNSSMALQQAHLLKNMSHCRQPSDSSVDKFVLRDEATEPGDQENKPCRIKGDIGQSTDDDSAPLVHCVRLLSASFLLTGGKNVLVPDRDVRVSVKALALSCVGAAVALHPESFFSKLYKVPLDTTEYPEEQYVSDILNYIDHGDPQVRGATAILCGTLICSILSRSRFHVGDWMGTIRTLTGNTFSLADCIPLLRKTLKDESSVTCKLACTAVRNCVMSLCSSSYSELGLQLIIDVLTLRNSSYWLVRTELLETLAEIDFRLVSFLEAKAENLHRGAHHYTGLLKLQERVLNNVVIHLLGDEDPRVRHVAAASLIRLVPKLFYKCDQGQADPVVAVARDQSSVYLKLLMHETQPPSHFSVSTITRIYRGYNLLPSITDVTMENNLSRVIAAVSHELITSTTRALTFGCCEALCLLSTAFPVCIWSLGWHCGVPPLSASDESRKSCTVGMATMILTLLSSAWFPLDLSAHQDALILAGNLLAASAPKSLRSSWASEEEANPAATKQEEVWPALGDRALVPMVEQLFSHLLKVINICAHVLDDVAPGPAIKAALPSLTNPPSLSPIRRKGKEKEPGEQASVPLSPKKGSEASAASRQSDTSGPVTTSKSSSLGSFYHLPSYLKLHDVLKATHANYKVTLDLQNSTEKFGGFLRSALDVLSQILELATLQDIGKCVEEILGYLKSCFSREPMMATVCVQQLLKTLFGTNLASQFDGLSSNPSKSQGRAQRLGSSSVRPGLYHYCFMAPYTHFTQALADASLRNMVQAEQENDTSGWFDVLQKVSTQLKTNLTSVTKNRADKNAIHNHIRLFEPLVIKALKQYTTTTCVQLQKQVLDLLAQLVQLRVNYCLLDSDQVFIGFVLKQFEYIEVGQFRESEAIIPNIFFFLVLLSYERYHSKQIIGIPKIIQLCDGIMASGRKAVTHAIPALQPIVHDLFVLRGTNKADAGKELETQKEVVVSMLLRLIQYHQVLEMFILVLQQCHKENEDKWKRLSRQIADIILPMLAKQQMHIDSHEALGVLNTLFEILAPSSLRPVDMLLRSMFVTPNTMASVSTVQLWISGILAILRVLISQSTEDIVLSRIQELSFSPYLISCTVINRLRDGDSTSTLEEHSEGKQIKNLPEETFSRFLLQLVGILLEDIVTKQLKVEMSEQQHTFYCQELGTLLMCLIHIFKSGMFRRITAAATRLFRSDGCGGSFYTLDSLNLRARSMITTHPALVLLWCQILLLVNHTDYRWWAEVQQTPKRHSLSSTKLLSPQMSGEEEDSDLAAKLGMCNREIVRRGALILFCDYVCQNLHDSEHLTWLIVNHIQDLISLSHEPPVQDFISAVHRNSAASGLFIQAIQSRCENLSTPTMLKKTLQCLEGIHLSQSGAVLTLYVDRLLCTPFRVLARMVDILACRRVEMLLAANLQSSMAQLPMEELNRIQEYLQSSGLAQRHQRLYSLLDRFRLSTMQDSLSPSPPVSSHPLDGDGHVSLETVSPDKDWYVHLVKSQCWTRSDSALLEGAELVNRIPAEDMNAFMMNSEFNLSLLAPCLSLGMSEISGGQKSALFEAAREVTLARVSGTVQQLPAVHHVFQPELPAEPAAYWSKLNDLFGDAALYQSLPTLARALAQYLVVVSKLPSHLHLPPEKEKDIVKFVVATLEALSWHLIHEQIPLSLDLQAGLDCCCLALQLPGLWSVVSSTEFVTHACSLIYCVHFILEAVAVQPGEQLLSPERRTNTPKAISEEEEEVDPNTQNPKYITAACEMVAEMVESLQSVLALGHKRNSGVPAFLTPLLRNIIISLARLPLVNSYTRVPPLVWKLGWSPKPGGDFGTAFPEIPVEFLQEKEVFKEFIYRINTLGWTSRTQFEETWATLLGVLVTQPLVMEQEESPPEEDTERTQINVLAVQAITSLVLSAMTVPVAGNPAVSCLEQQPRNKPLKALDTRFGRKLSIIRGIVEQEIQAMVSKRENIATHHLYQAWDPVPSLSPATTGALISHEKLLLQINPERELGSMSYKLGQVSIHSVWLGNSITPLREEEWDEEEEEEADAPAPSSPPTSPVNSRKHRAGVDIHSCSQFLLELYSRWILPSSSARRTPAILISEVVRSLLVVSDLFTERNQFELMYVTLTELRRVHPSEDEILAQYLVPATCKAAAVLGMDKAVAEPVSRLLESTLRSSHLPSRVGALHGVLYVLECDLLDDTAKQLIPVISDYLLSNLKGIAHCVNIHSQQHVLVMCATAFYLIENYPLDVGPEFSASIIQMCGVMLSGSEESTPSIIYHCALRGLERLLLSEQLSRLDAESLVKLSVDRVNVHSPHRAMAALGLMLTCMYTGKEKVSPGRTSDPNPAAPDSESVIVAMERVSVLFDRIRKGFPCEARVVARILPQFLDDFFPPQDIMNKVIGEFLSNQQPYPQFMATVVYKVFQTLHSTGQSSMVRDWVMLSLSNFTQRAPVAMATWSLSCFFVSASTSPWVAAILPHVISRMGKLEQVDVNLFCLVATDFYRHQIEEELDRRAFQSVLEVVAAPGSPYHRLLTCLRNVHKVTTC
An asterisk follows results filed as active; . = not tested or not shown. Many of the other results were omitted from the sample, so hits are more common in it than they were. No stated cut-off is given here; in the data, active means inhibition above about 50%; inactive means the rest.

SMILES	Pf apPOL block	mHTT CaM bind
Cc1ccc(C(=O)N2CCN(c3nc(CN4CCCC4)cs3)CC2)cc1C	14.4	68.9*
CC1CCN(S(=O)(=O)c2cc(C(=O)Nc3ccccc3)c(Cl)cc2Cl)CC1	5.0	-3.8
COc1ccc(OCC2c3cc(OC)c(OC)cc3CCN2C(=O)c2cccc(OC)c2)cc1 (configuration not stated)	-1.6	4.3
COc1ccc(CNC(=O)c2cnn3c(C)c(Cc4cccc(Cl)c4)c(C)nc23)cc1	-6.2	5.0
O=C1/C(=C/c2cc(Br)cc([N+](=O)[O-])c2O)Sc2ccccc21	19.8	45.0
CN(C(=O)C1CC(c2ccc(F)cc2)=NO1)C1CCCCC1 (configuration not stated)	-3.2	-12.0
COc1cccc2c1OC1(CCCCC1)N1N=C(c3ccccc3)CC21 (configuration not stated)	-4.4	13.0
CCCNC(=O)c1c[nH]c2ccc(S(=O)(=O)N(C)c3ccc(Cl)cc3F)cc2c1=O	-3.0	32.0
CCCCC(=O)Nc1ccc(NC(=O)COc2ccc([N+](=O)[O-])cc2)cc1OC	0.8	-3.8
O=C(/C=C/c1ccc(-c2ccccc2[N+](=O)[O-])o1)c1cc2ccccc2o1	11.4	76.6*
CCN(CC)c1ccc(Nc2nc(-c3c(C)nc4sccn34)cs2)cc1	0.1	92.8*
COc1cc(C2NC(=O)NC(C)=C2C(=O)Nc2ccc(F)c(F)c2)ccc1O (configuration not stated)	-1.5	0.0
O=C1c2ccccc2C(=O)c2c1sc1cccc[n+]21	-5.8	8.0
CC(/C=C1\N=C(c2ccc(C)c([N+](=O)[O-])c2)OC1=O)=C\c1ccccc1	-0.3	3.0
Cc1nc(N)sc1-c1csc(Nc2ccccc2)n1	-0.2	88.8*
Clc1ccc(-c2csc(Nc3ccccc3)n2)cc1	0.2	.
CN1CCN(c2cccc3c2S(=O)(=O)N[C@H](Cc2ccccc2)CO3)CC1	-7.8	-2.7
COc1ccc2c(c1OC)C(=O)OC2Nc1ccc(OC(F)(F)F)cc1 (configuration not stated)	-3.1	-2.0
O=C(CN1C(=O)/C(=C/c2ccccc2)Sc2ccccc21)NCc1ccccn1	-7.5	72.0*
CC(=O)Nc1nc2nccc(-c3ccccc3)n2n1	-5.8	-4.0
O=C(Nc1cccc(F)c1)OCCCN1CCC2(CCC(c3ccccc3)CC2)C1 (configuration not stated)	-2.7	50.1*
Cc1ccc(CNC(=O)c2oc3ccc(S(=O)(=O)N4CCCCC4)cc3c2C)cc1	-6.3	-10.0
O=[N+]([O-])c1ccc(N2CCN(c3ccccc3)CC2)c2ncccc12	-7.9	15.4
COc1cc(OC)c(NC(=O)CSc2nc3ccccc3n2S(C)(=O)=O)cc1Cl	-1.8	17.0
CC(C)(C)c1ccc(C(=O)N2CCC(=O)N([C@H](COCc3ccccc3)Cc3ccccc3)CC2)cc1	-5.6	7.0
SMILES	Pf apPOL block	mHTT CaM bind
Cn1c(=O)c2c(ncn2CC(=O)NCc2ccccc2)n(C)c1=O	-8.3	-3.3
O=C(NCc1cccs1)C(=O)Nc1c2c(nn1-c1cccc(Cl)c1)CSC2	-4.9	69.3*
CCCC1c2cccn2CCN1C(=O)Nc1cccc(C(F)(F)F)c1 (configuration not stated)	-4.3	54.8*
CCN(Cc1ccccc1)c1cc2c(c3c1ccn3C)C1CCC2O1 (configuration not stated)	0.3	12.1
COc1cc(OC)cc(C2=Cc3ccccc3C(CC(C)=O)N2c2ccc(-c3cccs3)cc2)c1 (configuration not stated)	-3.3	40.3
COc1ccc(C2CC3(C)CC(=O)C2C(C#N)(C#N)C3(C#N)C#N)cc1 (configuration not stated)	-8.6	79.0*
O=C1NC2(Nc3sc4c(c31)CCCC4)C(=O)Nc1ccccc12 (configuration not stated)	18.4	23.0
COC(=O)c1cc2ccccc2oc1=O	-0.7	-1.9
O=C(Nc1nc(-c2cc3ccccc3oc2=O)cs1)c1ccc(Br)s1	74.9*	-8.0
CCCCC[C@H](C)N1C[C@H](COCc2ccccc2)Oc2cc(N3CC[C@@H](N(C)C)C3)ccc2S1(=O)=O	-33.3	100.2*
Cc1cccn2c(=O)c3cc(C(=O)NCc4ccccc4)c(=N)n(CCc4ccccc4)c3nc12	9.4	0.0
O=S(=O)(c1cccc(C(F)(F)F)c1)N1CCC(CN2CCCCCC2)CC1	-0.9	98.5*
Cc1cccc(NC(=O)Nc2ccc3c(c2)N(S(C)(=O)=O)CC3)c1C	-0.5	3.1
O=C(Nc1nc(-c2ccccn2)cs1)c1ccc(Br)s1	-1.4	100.0*
N#Cc1c(SCC(=O)Nc2nncs2)sc2c(O)cc(=O)[nH]c12	.	53.5*
CCC(C)NC(=O)c1cnn2c(C)c(Cc3c(C)cc(C)cc3C)c(C)nc12 (configuration not stated)	31.0	27.0
CC(C)c1ccc(NC(=O)C2CCCN(c3cnn(Cc4ccccc4)c(=O)c3)C2)cc1 (configuration not stated)	-9.0	-0.3
Cc1cccc(Cn2c(CN3CCC(C(=O)NCc4ccco4)CC3)cc3ccccc32)c1	1.1	35.9
Cc1[nH]c(=O)[nH]c(=O)c1S(=O)(=O)N1CCN(c2ccccn2)CC1	-5.5	-11.0
COc1ccccc1NC1=CC(=NS(=O)(=O)c2ccc(C)cc2C)c2ccccc2C1=O	-5.5	92.0*
O=C(Nc1ccc2c(N3CCCCC3)ncnc2c1)c1ccc(Br)o1	-1.7	46.5
CCn1c(C2CCN(S(=O)(=O)c3ccc(OC)c(OC)c3)C2)nc2cccnc21 (configuration not stated)	2.8	-0.8
O=C(CSc1nc2ccccc2[nH]1)c1ccc2c(c1)OCO2	-1.7	7.7
Cc1cc(=O)n(CCN2CCOCC2)c(N2CCCCC2)n1	-6.4	7.9
Cn1nc(C(=O)NCc2ccccc2)c2c1CCN(C(=O)c1c(F)cccc1F)C2	3.9	1.7
SMILES	Pf apPOL block	mHTT CaM bind
Cc1cc(Cl)ccc1-n1c(CCC(=O)O)ccc1-c1cccs1	-8.7	68.0*
Cc1ccc(CN2C(=O)NC3(CCN(C(=O)c4cccs4)CC3)C2=O)cc1	-2.0	0.3
Cc1onc(-c2ccccc2)c1C1=N/C(=C\C=C\c2ccccc2)C(=O)O1	-2.5	68.0*
N#Cc1cc2c(N)c(C(=O)c3ccc(Cl)cc3)sc2nc1N	-10.7	11.0
Cn1c(SCC(=O)c2ccc(O)cc2)nnc1-c1ccco1	-2.9	-0.8
N=c1c(C(=O)NCc2ccccc2)cc2c(=O)n3ccccc3nc2n1Cc1ccco1	11.1	85.0*
COc1ccc(NC(=O)c2ccc3c(c2)N(S(C)(=O)=O)CC3)cc1C(F)(F)F	-3.1	6.3
COCCn1cc2c3c(cccc31)CN(C(=O)Nc1cccc(F)c1)CC2	0.9	2.6
O=c1oc2cc3occ(-c4ccc(Br)cc4)c3cc2c2c1CCC2	10.4	-7.0
Cc1ccc(NC(=O)c2cccc3[nH]cc(CN4CCCC4)c23)cc1	-1.2	5.0
